test system: MDA-MB-231; experiment: relative cell viability, compound alone, vs DMSO (fraction of DMSO control); higher = less growth inhibition; settings: 72 h
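Note: viability read out with the CCK-8 kit in 96-well plates, screening a set of 303 compounds acting on lipid metabolism targets.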

SMILES | relative cell viability
CCc1c(-c2ccccc2)c(-c2ccccc2)nn1-c1ccccc1-c1cccc(OCC(=O)O)c1 | 0.994
CCN(CC)Cc1ccc(C(=O)N(CCc2ccccc2OC)[C@@H]2CCNC2)cc1 | 0.979
C[C@H](CCOc1cccc(CC(=O)O)c1)N(Cc1cccc(C(F)(F)F)c1Cl)CC(c1ccccc1)c1ccccc1 | 0.841
CNC(=O)c1cccc(NC(=O)N2CCC(Oc3ccccc3Cl)CC2)c1 | 0.974
O=C(OC(C(F)(F)F)C(F)(F)F)N1CCC(C(O)(c2ccc3c(c2)OCO3)c2ccc3c(c2)OCO3)CC1 | 0.855
CN(C)c1cccc(-c2c3c(=O)n(-c4ccccc4Cl)[nH]c3cc(=O)n2C)c1 | 0.974
CC(C)(C)NC(=O)[C@H]1CC[C@H]2[C@@H]3CC[C@H]4NC(=O)C=C[C@]4(C)[C@H]3CC[C@]12C [Finasteride] | 0.934
CC[C@@H]1/C=C(\C)C[C@H](C)C[C@H](OC)[C@H]2O[C@@](O)(C(=O)C(=O)N3CCCC[C@H]3C(=O)O[C@H](/C(C)=C/[C@@H]3CC[C@@H](O)[C@H](OC)C3)[C@H](C)[C@@H](O)CC1=O)[C@H](C)C[C@@H]2OC [Ascomycin] | 0.236
O=C(O)CN(CC(=O)O)c1ccccc1OCCOc1ccccc1N(CC(=O)O)CC(=O)O | 0.899
COc1cccc(CNc2ccc(S(=O)(=O)Nc3nc4ccccc4s3)cc2)c1O | 0.975
CC(C)[C@H]1CC[C@H](C(=O)N[C@H](Cc2ccccc2)C(=O)O)CC1 [Nateglinide] | 0.869
CCN(CC)c1ccc(C=NNC(=O)c2ccncc2)c(O)c1 | 0.624
Cc1nc(Nc2cnn(C3CCNCC3)c2)nc2c1N(C)C(=O)c1cc3ccccc3cc1N2C | 0.49
CC(C)(CCCCCC(O)CCCCCC(C)(C)C(=O)O)C(=O)O | 0.886
Oc1ccc2c(c1)OCO2 [Sesamol] | 0.831
CCCCCCCCCCCCCCOc1ccc(C(=O)OCC(=O)N(C)CC(=O)OCC)o1 [Olumacostat Glasaretil] | 0.863
CC1(C)CC[C@]2(C(=O)O[C@@H]3O[C@H](CO)[C@@H](O)[C@H](O)[C@H]3O)CC[C@]3(C)C(=CC[C@@H]4[C@@]5(C)CC[C@H](O[C@@H]6O[C@H](C(=O)O)[C@@H](O)[C@H](O)[C@H]6O[C@@H]6O[C@H](CO)[C@@H](O)[C@H](O)[C@H]6O)C(C)(C)[C@@H]5CC[C@]43C)[C@@H]2C1 [Ginsenoside Ro] | 0.9
COc1ccc2c(c1)c(CC(=O)O)c(C)n2C(=O)c1ccc(Cl)cc1 [Indometacin] | 0.842
CCCCCCCCCCC[C@@H](C[C@@H]1OC(=O)[C@H]1CCCCCC)OC(=O)[C@H](CC(C)C)NC=O [Orlistat] | 0.809
CCC(=O)O[C@]1(C(=O)CCl)[C@@H](C)C[C@H]2[C@@H]3C[C@H](F)C4=CC(=O)C=C[C@]4(C)[C@@]3(F)[C@@H](O)C[C@@]21C [Halobetasol Propionate] | 1.13
C=C(C)[C@@H]1CC[C@]2(CO)CC[C@]3(C)[C@H](CC[C@@H]4[C@@]5(C)CC[C@H](O)C(C)(C)[C@@H]5CC[C@]43C)[C@@H]12 [Betulin] | 0.907
O=C(/C=C/c1ccc(/C=C/C(=O)Nc2ccc(C3=NCCN3)cc2)cc1)Nc1ccc(C2=NCCN2)cc1 | 0.765
Cc1ccc(Oc2nc3cc(-c4ccc(-c5ccccc5)cc4)c(Cl)cc3[nH]2)cc1C(=O)O | 0.92
COP(=O)(OC)OC(c1ccc(Cl)cc1)P(=O)(OC)OC (stereo not drawn) [Mifobate] | 1.2
O=C(NNc1ccccc1)c1ccncc1 [PluriSln 1] | 0.814
Cc1nc2ccc(C(=O)N3CCC4(CC3)CC(=O)c3c(cnn3C(C)C)C4)cc2[nH]1 | 0.859
CC(C)C1=CC2=CC[C@@H]3[C@](C)(CCC[C@@]3(C)C(=O)O)[C@H]2CC1 [Abietic Acid] | 1.07
CN(C)C(=N)NC(=N)N [Metformin] | 0.93

From the supplement of paper PMC9492666
